High-throughput results as filed in PubChem.
Anthrax LF inh2 = blocks Bacillus anthracis lethal factor protease. multiplex microsphere protease cleavage assay, LF. inhibition, % at 10 µM. actives 0.12% (n = 360,000). AID 588501
Target sequence (P15917 whole entry, looked up): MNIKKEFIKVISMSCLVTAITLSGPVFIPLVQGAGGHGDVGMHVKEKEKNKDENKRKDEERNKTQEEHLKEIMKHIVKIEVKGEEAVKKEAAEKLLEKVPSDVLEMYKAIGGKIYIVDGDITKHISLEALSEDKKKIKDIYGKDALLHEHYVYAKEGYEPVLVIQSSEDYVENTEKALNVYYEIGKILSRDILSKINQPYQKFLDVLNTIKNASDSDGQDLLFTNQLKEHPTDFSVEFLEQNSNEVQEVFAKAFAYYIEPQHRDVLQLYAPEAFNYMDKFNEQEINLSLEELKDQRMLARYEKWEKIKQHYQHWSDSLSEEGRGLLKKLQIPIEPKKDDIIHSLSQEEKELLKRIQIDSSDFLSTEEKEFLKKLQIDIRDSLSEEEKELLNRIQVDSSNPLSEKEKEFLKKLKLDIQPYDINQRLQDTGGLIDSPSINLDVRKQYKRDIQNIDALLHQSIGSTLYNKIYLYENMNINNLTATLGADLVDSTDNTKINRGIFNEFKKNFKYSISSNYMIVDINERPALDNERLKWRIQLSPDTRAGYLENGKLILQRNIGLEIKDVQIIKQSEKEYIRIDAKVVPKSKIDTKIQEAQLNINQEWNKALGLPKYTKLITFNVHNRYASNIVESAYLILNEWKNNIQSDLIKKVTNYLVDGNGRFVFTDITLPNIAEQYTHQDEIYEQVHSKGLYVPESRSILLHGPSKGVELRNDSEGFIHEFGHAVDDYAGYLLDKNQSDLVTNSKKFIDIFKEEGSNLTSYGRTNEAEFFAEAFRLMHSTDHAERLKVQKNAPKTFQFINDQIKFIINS
CCHFV vOTU inh = CCHFV vOTU protease inhibition; Pep-AMC fluorescence; inhibition, % at 11.5 µM; actives 0.55% (n = 370,000); AID 651958; in the data active = inhibition above about 30%
Bead autofluor = flagged as autofluorescent in microsphere protease counterscreen | compound autofluorescence counterscreen, microsphere flow cytometry; hits give high values | fluorescence intensity (concentration not given with the values) | actives 3.1% (n = 360,000); in the data active = fluorescence intensity above about 16000; inconclusive = no clear call, values can overlap the other calls
BoNT-F LC inh = inhibitors of Botulinum neurotoxin F light chain protease. AID 588497. Multiplex microsphere protease cleavage assay, flow cytometry. inhibition, % at 10 µM. actives 0.22% (n = 360,000); in the data active = inhibition above about 35%, passing the limit was not always enough; inconclusive = no clear call, values can overlap the other calls
SARS 3CLpro inh = SARS-CoV 3CLpro protease inhibition | recombinant SARS-CoV 3CLpro, quenched FRET peptide cleavage | actives 0.14% (n = 290,000) | inhibition, % at 6 µM | AID 1706; in the data active = inhibition above about 12%
BoNT A protease = blocks Botulinum neurotoxin A light chain protease. multiplex microsphere protease substrate cleavage, flow cytometry. inhibition, % at 10 µM. actives 0.17% (n = 360,000). AID 588499
Large screens that a line does not name were inactive. Only some compounds are listed: those with a hit (about 3.9% of all), similar ones and a draw of the others. Cut-off read from the data, not from the text of the source, unless noted: active = inhibition above about 30%; inconclusive = no clear call, values can overlap the other calls; inactive = below that.

O=C(Cn1c(C(F)(F)F)nc2ccccc21)c1ccc(Cl)cc1	Bead autofluor 18546
O=C1C2C(c3ccccc3)C=CC(c3ccccc3)C2C(=O)N1CCO (stereo not given)	none
CC(=O)CSc1nc2ccc(Nc3nc(N4CCOCC4)nc(N4CCOCC4)n3)cc2s1	Bead autofluor 16232
O=C1CSC(c2ccccc2)N1Cc1ccccc1 (stereo not given)	Bead autofluor 16347, BoNT-F LC inh inconclusive
CCC(=NCCCN(CC)CC)c1c(O)n(-c2ccccc2)c(=O)[nH]c1=O	Bead autofluor 24318
Cc1ccc(C(=O)NN2CCOCC2)cc1	Bead autofluor 19445, BoNT A protease inconclusive
CCOc1cc(NC(=O)c2ccco2)c(OCC)cc1NC(=O)CCC(=O)NCc1cccnc1	Bead autofluor 19666 (no result: CCHFV vOTU inh)
CCCC(=O)Nc1ccc(NC(=O)c2ccco2)c(OC)c1	none
C#CCN(C)S(=O)(=O)c1ccc(N2CCCC2)cc1Br	none (no result: Anthrax LF inh2, Bead autofluor, BoNT-F LC inh, SARS 3CLpro inh, BoNT A protease)
COCCCNC(=O)c1c(N)n(-c2ccc3c(c2)OCO3)c2nc3ccccc3nc12	none
Cc1cccc(NC(=O)NN(C(=O)c2ccccc2Cl)C(C)(C)C)c1	none (no result: Anthrax LF inh2, Bead autofluor, BoNT-F LC inh, SARS 3CLpro inh, BoNT A protease)
O=C(NC1CSCC1OC(=O)c1ccccc1)c1ccccc1 (stereo not given)	none
COc1cc([N+](=O)[O-])cc(CN2CCCCC2)c1O	Bead autofluor 16919, BoNT A protease inconclusive
O=C(O)c1cc(S(=O)(=O)N2CCCCC2)ccc1F	Bead autofluor 21594
O=C(CSCc1cccc(Br)c1)N1CCOCC1	Bead autofluor 23815
O=C(c1ccco1)N1CCN(C(=O)c2[nH]c(C(F)(F)F)nc2-c2ccccc2)CC1	none (no result: SARS 3CLpro inh)
O=C(NC1CC1)c1ccc2nc([C@H]3C[C@H](O)[C@@H](CO)O3)[nH]c2c1	none (no result: SARS 3CLpro inh)
CCN(C1CCCCC1)S(=O)(=O)c1ccc(C(=O)O)cc1	Bead autofluor 23470
COC(=O)CN(c1ccc(F)cc1)S(=O)(=O)c1ccccc1	none
Cc1ccc(S(=O)(=O)N2CCC(C(=O)N3CCC[C@H]3C(=O)NCc3ccccc3)CC2)cc1	Bead autofluor 21009
CCOC(=O)Cc1csc(NC(=O)C2C3C=CC(C3)C2C(=O)O)n1 (stereo not given)	none
C/C=C(\C)CN1CCN(c2cccc(C)c2C)CC1	none
O=C(Nc1ccccc1)Nc1snnc1C(=O)Nc1cccc(O)c1	none
Cn1c(SCCOc2ccccc2Cl)nnc1-c1ccncc1	none
O=S(=O)(Cc1ccccc1)Nn1cnnc1	Bead autofluor 22495
CCOC(=O)COc1ccccc1/C=C1\NC(=O)NC1=O	none
Cc1ccnc(N2CCC(C(=O)NCc3ccc4c(c3)OCO4)CC2)n1	Bead autofluor 20911, BoNT A protease inconclusive
COC(=O)c1ccc(C(=O)OC)c(NC(=S)N2CCCC(CO)C2)c1 (stereo not given)	none
CN(C(=S)NC(=O)c1ccccc1Br)C1CCCCC1	Bead autofluor 16560 (no result: CCHFV vOTU inh)
COC(=O)c1cn(C(=O)c2ccc(C)cc2)c2ccccc12	none
CC(CN1CCOCC1)OC(=O)/C=C/c1ccccc1 (stereo not given)	none
COc1cc(C2SCC(=O)Nc3c2c(C)nn3-c2ccccc2)cc(OC)c1OC (stereo not given)	Bead autofluor 19341
CCOc1cc(/C=N/NC(=O)Cn2nc([N+](=O)[O-])cc2C)cc(Br)c1OCc1ccccc1C	Bead autofluor 16860
COC(=O)[C@@]1(Cc2ccc(F)cc2)[C@H]2c3cc(C(=O)N4CCCC4)n(CCc4c[nH]c5ccccc45)c3C[C@H]2CN1C(=O)c1ccccc1	none (no result: SARS 3CLpro inh)
Cc1ccc(SCCNS(=O)(=O)c2ccc(F)cc2)cc1	none
O=S(=O)(NCCSc1ccc(Cl)cc1)c1ccc(F)cc1	Bead autofluor 16419
O=C1C(Cl)=C(N2CCOCC2)C(=O)N1c1ccc(Br)cc1	Anthrax LF inh2 30
COc1cccc(C2c3c(C)nn(-c4ccc([N+](=O)[O-])cc4)c3N=C3C(=O)Nc4ccccc4N32)c1 (stereo not given)	none
COc1cc(/C=N/NC(=O)c2ccc3c(c2)OCO3)ccc1O	Bead autofluor inconclusive, BoNT-F LC inh inconclusive
CCC(=O)N1CCc2cc(S(=O)(=O)NCCC(=O)N3CC=C(c4ccccc4)CC3)ccc21	Bead autofluor 22498
Cn1c(CSCc2ccc(Cl)c(Cl)c2)nnc1SCC(=O)Nc1nccs1	BoNT-F LC inh inconclusive
COc1ccc(N(C)S(=O)(=O)c2c(C)[nH]c(=O)[nH]c2=O)c(OC)c1	Bead autofluor 23317
Cc1ccc(NC(=O)CSc2nc(NS(=O)(=O)c3ccc(C)cc3)cc(=O)[nH]2)cc1	Bead autofluor 19078, BoNT A protease inconclusive
Nn1c(SCC(=O)NCC2CCCO2)nnc1-c1ccc(OC(F)F)cc1 (stereo not given)	none (no result: SARS 3CLpro inh)
O=C(Nc1nnc(COc2ccccc2)s1)C1CCN(S(=O)(=O)c2ccc(Cl)cc2)CC1	Bead autofluor 23493
COC(=O)c1ccc(CSc2nnc(SCc3ccc(C(=O)OC)o3)s2)o1	none
Cc1ccc(NC(=O)c2ncn(CCCN(CCCn3cnc(C(=O)Nc4ccc(C)c(C)c4)n3)Cc3ccc4[nH]ccc4c3)n2)cc1C	none (no result: SARS 3CLpro inh)
COCCNC(=S)N(C)[C@H]1C[C@H]2c3[nH]c4cccc(-c5ccccc5)c4c3CCN2C(=O)[C@H]1[C@H](C)O	none (no result: Anthrax LF inh2, Bead autofluor, BoNT-F LC inh, SARS 3CLpro inh, BoNT A protease)
O=C(Nc1ccccc1)OC1CCS(=O)(=O)C1 (stereo not given)	none
N#Cc1c(N)nc2c(c1-c1ccccc1)CCCC2	Bead autofluor 21448, BoNT A protease inconclusive
CC[C@H](C)[C@@H](C(=O)NCCCCCCCCCCC(=O)N1CCNCC1)n1cc(CCCCN=C(N)N)nn1	none (no result: SARS 3CLpro inh)
CCOC(=O)C(Oc1ccc2c(-c3ccc(OC)cc3)cc(=O)oc2c1C)c1ccccc1 (stereo not given)	Bead autofluor 22308, BoNT A protease inconclusive
CC(C)(C)c1cnnn1-c1ccc(NC(=O)c2ccc3c(c2)OCO3)cc1	Bead autofluor 23470
CC(C(=O)NC(=O)NC1CCCCC1)N1CCN(C(c2ccccc2)c2ccccc2)CC1 (stereo not given)	Bead autofluor 16823
O=C(NCc1ccco1)c1noc2c1CCCC2	none
Cc1ccc(S(=O)(=O)N(C)CC(=O)NNC(=O)Cc2ccccc2F)cc1	none (no result: SARS 3CLpro inh)
CCC(Sc1nnc(C)c(=O)[nH]1)C(=O)Nc1cccc2ccccc12 (stereo not given)	none
Cc1ccc(C(C)NC(=O)c2c(C)noc2C)cc1C (stereo not given)	Bead autofluor 24941
FC(F)(F)c1cccc(Cn2nnnc2-c2cc(Cl)cc(Cl)c2)c1	Bead autofluor 16997, BoNT A protease inconclusive (no result: CCHFV vOTU inh)
O=C(O)CC1(CC(=O)Nc2ccccc2C(=O)c2ccccc2)CCCC1	none
COc1ccccc1CNC(=O)c1ccccc1NS(C)(=O)=O	Bead autofluor 20558
O=C(C1CC1)N1CCN(c2ccc(F)cc2)CC1	none
